# Screening data from PubChem BioAssay.
# Pol kappa inh = qHTS for Inhibitors of Polymerase Kappa | Potency, µM (series often up to 107 µM), for the others: at the highest dose activity, negative = inhibition, actives largely listed as inhibitors | purified Pol kappa, fluorescent DNA synthesis assay, 10 min | DNA polymerase kappa (Homo sapiens), Q9UBT6 | 400,000 tested, 0.53% active; further: on the % scale 0 is the no-effect control and ±100 the full control effect
#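 Here, compound and 10 nM enzyme are combined for 15 min at room temperature; adding 50 nM substrate (final) starts DNA synthesis, tracked by fluorescence at 0 and 10 min against buffer-only wells.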
# Pol beta inh = qHTS Assay for Inhibitors of DNA Polymerase Beta; P06746; Pol beta primer extension/strand displacement, fluorescence kinetic; Potency, µM (highest dose often 114 µM), without a hit: top-dose activity change, negative = inhibition, usual class: inhibitors; 340,000 tested, 1.3% active; AID 485314, 2010; further: on the % scale 0 is the no-effect control and ±100 the full control effect
#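 Curves were derived by four-parameter Hill fits of normalized qHTS data. The kinetic fluorescent primer-extension read was taken at 0 and 10 min after 50 nM substrate, following a 15 min room-temperature preincubation of 10 nM enzyme with compounds.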
# L3MBTL1 block = qHTS Assay for the Inhibitors of L3MBTL1; Lethal(3)malignant brain tumor-like protein 1 (Homo sapiens), Q9Y468; AlphaScreen L3MBTL1–H3K9me1 peptide binding; Potency, µM (doses to about 57.1 µM), for the others: at the highest dose activity, negative = inhibition, most hits filed as inhibitors; 230,000 tested, 0.66% active; AID 485360, 2010; further: on the % scale 0 is the no-effect control and ±100 the full control effect; nearly all actives have a fitted effect of over 60% in size
#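 L3MBTL1 (50 nM) pre-complexed 30 min with biotinylated H3(1-15)K9me1 peptide (75 nM), then compounds added for 30 min at room temperature; AlphaScreen streptavidin donor/nickel chelate acceptor beads (10 ug/mL final) read after 30 min dark incubation.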
# WRN helicase inh = qHTS for Inhibitors of WRN Helicase | Bifunctional 3'-5' exonuclease/ATP-dependent helicase WRN (Homo sapiens), Q14191 | WRN helicase unwinding, fluorescent forked duplex, kinetic | Potency, µM (titrated, usually from 114 µM), inactives show at the top dose activity change, negative = inhibition, hits mostly inhibitors | 360,000 tested, 0.46% active; further: on the % scale 0 is the no-effect control and ±100 the full control effect; nearly all actives have a fitted effect of over 55% in size
#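 Primary qHTS, 1536-well format. 20 nM WRN + compound, 15 min RT; start with 100 nM forked fluorophore/quencher duplex, 2 mM ATP (final); kinetic read ex 525/em 598 nm.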
# POLI inh = qHTS for Inhibitors of Polymerase Iota | DNA polymerase iota (Homo sapiens), Q9UNA4 | Pol iota fluorescent replication assay, 10 min | Potency, µM (titrated, usually from 115 µM), inactives show top-dose activity, negative = inhibition, usual class: inhibitors | 390,000 tested, 1% active | AID 588590, 2011
#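 Fluorescent replication assay read twice, at 0 min and 10 min after adding 50 nM (final) substrate. Enzyme (10 nM) and compounds were first incubated 15 min at room temperature; enzyme-free buffer wells were negative controls.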
# POLH inh = qHTS for Inhibitors of Polymerase Eta. recombinant Pol eta, fluorescent DNA replication assay. Potency, µM (titrated, usually from 114 µM), without a hit: at the highest dose activity change, negative = inhibition, actives largely listed as inhibitors. 390,000 tested, 1.2% active; further: on the % scale 0 is the no-effect control and ±100 the full control effect
# Target sequence (Q9Y253 whole entry, looked up): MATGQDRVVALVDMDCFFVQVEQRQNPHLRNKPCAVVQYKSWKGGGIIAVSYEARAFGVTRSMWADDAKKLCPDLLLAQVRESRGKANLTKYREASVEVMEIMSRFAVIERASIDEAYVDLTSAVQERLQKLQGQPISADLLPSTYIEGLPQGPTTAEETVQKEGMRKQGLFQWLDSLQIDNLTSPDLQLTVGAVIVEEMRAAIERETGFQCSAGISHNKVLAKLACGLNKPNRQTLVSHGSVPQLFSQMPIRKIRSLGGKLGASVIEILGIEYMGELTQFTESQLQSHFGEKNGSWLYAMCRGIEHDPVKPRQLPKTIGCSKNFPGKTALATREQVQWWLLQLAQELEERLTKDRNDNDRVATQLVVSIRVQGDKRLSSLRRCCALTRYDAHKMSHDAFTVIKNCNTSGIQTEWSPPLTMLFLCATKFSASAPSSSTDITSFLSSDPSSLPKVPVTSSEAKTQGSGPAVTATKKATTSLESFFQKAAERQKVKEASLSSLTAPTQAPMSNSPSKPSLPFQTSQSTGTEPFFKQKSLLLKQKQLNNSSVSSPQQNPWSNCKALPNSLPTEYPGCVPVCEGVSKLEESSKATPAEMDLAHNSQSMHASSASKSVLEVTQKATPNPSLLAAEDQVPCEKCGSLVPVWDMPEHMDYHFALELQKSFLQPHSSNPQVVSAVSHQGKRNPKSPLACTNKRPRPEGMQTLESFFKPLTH
#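 Pol eta at 10 nM preincubated with compounds 15 min at room temperature; reaction started with fluorescent substrate (50 nM final) and read kinetically at 0 and 10 min.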
# An asterisk follows results filed as active; u = inconclusive; x = no result shown; [ ] = dose if it differs, or a comment. Shown are actives, neighbours in structure and some others; about 2.5% of the full set was active somewhere. The call rests on the fitted dose curve; in most records, active means well fitted curve in the direction sought with a large enough effect; inconclusive means small, poorly fitted or top-dose-only effect, or another doubt; inactive means no such curve, though single readings can be large; an effect the other way counts as inactive or inconclusive. Potency means the concentration at half of the fitted maximal effect.
SMILES,Pol kappa inh,Pol beta inh,L3MBTL1 block,WRN helicase inh,POLI inh,POLH inh
CCOc1ccc(CCNC(=O)CS(=O)(=O)Cc2nc(-c3ccccc3F)oc2C)cc1,-8.0%,u,x,1.5%,-19.8%,-8.0%
Fc1ccc(-c2ccnc3nc(-n4cccc4)nn23)cc1,-3.1%,u,-4.7%,-11.7%[57.1 µM],79.4µM*,-17.9%
CCc1ccc2oc(-c3cccc(NC(=O)c4cccnc4)c3)nc2c1,-0.1%,13.3%,-3.4%,-5.4%,3.9%,-15.2%
O=C(N/N=C/c1cccc([N+](=O)[O-])c1)c1cc(-c2ccc3c(c2)OCO3)n[nH]1,u,-23.3%,x,-13.4%[11.6 µM],u,17.8µM*
COc1c2c(c(C)c3c1C(=O)OC3)O[C@@]1(C)CC[C@@]3(O)C(C)(C)OC(=O)CC[C@]3(C)[C@H]1C2,-37.1%,u,x,-6.4%[11.6 µM],u,44.7µM*
Cc1cc(/C=C2/C(=O)NN(c3ccccc3)C2=O)c(C)n1-c1cccc(O)c1,-32.7%,u,u,-4.4%[11.6 µM],56.2µM*,u
CC(CCc1ccccc1)NC(=O)Cn1ncc2c3ccccc3n(Cc3cccc(Cl)c3)c2c1=O (stereo not drawn),-24.5%,17.8µM*,x,x,u,u
CCOC(=O)c1sc(NC(=O)C2CCCO2)c(C(=O)OCC)c1C (stereo not drawn),x,14.1µM*,x,x,x,x
CNC(=O)C[C@@H]1C(=O)N(c2ccc(OC)cc2)CC1(C)C,x,x,x,2.6%,x,-20.9%
COc1cc(C2/C(=C(\O)c3ccc4c(c3)OCCO4)C(=O)C(=O)N2CCN2CCOCC2)cc(OC)c1OC (stereo not drawn),-15.0%,11.8%,x,-23.9%,13.5%,0.7%
FC(F)(F)c1cc(-c2ccco2)nc(NCc2ccco2)n1,u,u,-0.2%,-7.0%[11.6 µM],u,50.1µM*
Cc1sc2ncnc(SCC(=O)N3CCOCC3)c2c1C,-17.7%,x,-5.6%,-2.9%,5.9%,-2.6%
CCN(CC)c1ccc(C(=O)NCc2ccc3c(c2)CCN3C(=O)c2ccc(F)cc2)cc1,-12.4%[60.1 µM],2.9%,x,x,20.3%,79.4µM*
COc1cccc(NC(=O)CSc2nc(C3CC3)nc3ccccc23)c1,3.0%,-2.1%,x,-9.9%[11.6 µM],u,39.8µM*
CCN(CC)c1ccc(C=Nc2ccc(C)cc2C)c(O)c1,5.5%,2.9%,9.8%,-21.2%,63.3%,-19.4%
O=C(O)c1cc(-n2cccc2)ccc1N1CCOCC1,u,-0.2%,-15.6%,3.4%[11.6 µM],-28.3%[58.9 µM],50.1µM*
O=C(CCN1C(=O)/C(=C/c2cccs2)SC1=S)Nc1ccc(C(=O)O)c(O)c1,-2.7%,u,x,-12.1%[11.6 µM],17.9%,39.8µM*
O=C(N/N=C/c1ccc([N+](=O)[O-])o1)c1ccc2c(c1)OCO2,-21.3%,39.8µM*,x,-13.6%,u,-6.7%
Cc1nc(N2CCN(S(=O)(=O)c3cccs3)CC2)c2c(-c3ccccc3)c(C)sc2n1,x,x,x,4.1%,x,-6.7%
O=C(/C=C/c1ccc(O)c(O)c1)c1ccc(S(=O)(=O)N2CCCCCC2)cc1,-36.3%,u,u,u,u,7.94µM*
CCOCCCNC(=O)c1cc(=O)n(Cc2cccc(C)c2)c2ccccc12,2.2%,31.9%,-18.4%,7.8%,63.0%,-8.4%
CCOC(=O)c1cnc(-n2[nH]c(C)c(Cc3ccccc3)c2=O)[nH]c1=O,-3.2%,3.16µM*,2.82µM*,-17.3%,u,u
Cc1ccc(S(=O)(=O)SCCCSS(=O)(=O)c2ccc(C)cc2)cc1,-8.7%,x,x,50.1µM*,3.8%,-11.9%
Cc1cc(-c2ccco2)c(C#N)c2nc3ccccc3n12,u,8.91µM*,-24.5%,-35.0%,u,10µM*
COc1cc(O)c2c(c1)OC(c1ccc(O)cc1)CC2=O (stereo not drawn),7.5%,2.1%,2.7%,0.6%,29.5%,u
SMILES,Pol kappa inh,Pol beta inh,L3MBTL1 block,WRN helicase inh,POLI inh,POLH inh
N#CC1=C(S)N(c2ccccc2)C(c2ccc(-c3ccc(Cl)c(Cl)c3)o2)NC1=O (stereo not drawn),-0.1%,u,x,-5.1%,u,-2.2%
Cn1c(=O)cc(SCC(=O)Nc2cccc(C#N)c2)c2ccc(Cl)cc21,-4.1%,18.9%,x,x,-7.6%,4.6%
O=C(O)c1ccccc1-c1ccccc1C(=O)Nc1ccc2oc(=O)c3ccccc3c2c1,x,x,x,-7.5%,x,-9.4%
CC(NC(=O)CN1c2cccc3cccc(c23)S1(=O)=O)c1ccccc1 (stereo not drawn),x,x,x,-12.0%,x,-2.7%
O=C1CCCc2c1sc1nc3n(c(=O)c21)CCCCC3,-0.5%,28.6%,x,1.5%,15.3%,-11.8%
CCn1c(SCC(=O)NC(=O)NCc2ccco2)nc2sc(C)c(C)c2c1=O,u,20µM*,x,u,28.2µM*,u
O=C(CSc1nc2ccccc2c(=O)n1-c1ccccc1)Nc1ccc2c(c1)CCC2,x,x,x,-1.8%,x,x
COC(=O)c1ccc(CNC(=O)c2ccccc2C(=O)NCC2(CBr)OCCO2)cc1,x,x,x,1.9%,x,-9.8%
CO/N=C/c1c(C(=O)OC)nn(-c2ccccc2)c1Cl,-5.3%,-6.3%,3.5%,1.6%,1.5%,-11.2%
CCCCC1=CC2=C(c3ccco3)C(=O)C(C)(OC(=O)c3ccc(OC)cc3)C(=O)C2=CN1Cc1ccc(OC)cc1 (stereo not drawn),x,44.7µM*,x,x,x,x
NC(=O)c1ccsc1NC(=O)COC(=O)c1ccc(Cl)c(N)c1,-28.8%,x,-13.7%,-10.9%[11.6 µM],u,22.4µM*
CN(Cc1cnn(C)c1)C(=O)C1CCCCC1C(=O)O (stereo not drawn),0.4%,12.9%,-2.2%,2.5%,5.6%,7.8%
O=c1cc(CN2CCN(Cc3ccccc3)CC2)c2ccc(O)c(O)c2o1,u,2.51µM*,x,u,u,10µM*
COc1ccc(S(=O)(=O)N2CCOCC2)cc1NC(=O)COC(=O)c1ccc([N+](=O)[O-])s1,-24.3%,x,u,-13.1%[11.6 µM],89.1µM*,u
COc1ccc(-n2c(-c3ccccc3)cc3c2CCCC3=O)cc1,-8.2%,-29.9%,31.6µM*,-9.4%,15.7%,-22.1%
Nc1c(Br)cc(Br)c2cccnc12,4.1%,x,x,x,8.91µM*,x
COc1ccc(C(=O)NNC2=NC(C)(C)Cc3ccccc32)cc1,1.2%,-17.8%,6.5%,6.6%,15.2%,-11.3%
